Measured values published in the supplement of paper PMC3842684.

system: P. falciparum NF54-pfs16-GFP late (IV-V) stage gametocytes; experiment: relative % inhibition of viable gametocyte number; higher = more gametocytocidal; conditions: 0.5 µM; stage: late (IV-V) gametocyte; incubation 72 h
Summary of the method: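 Early-stage (I/IIa, day 2) or late-stage (day 8) NF54 pfs16-GFP gametocytes were isolated by magnet and plated in 384-well poly-D-lysine imaging plates at 10% parasitaemia and 0.1% haematocrit, with compound in duplicate at 5 or 0.5 µM. After 72 h at 37°C under 5% CO2 and 5% O2, MitoTracker Red was added overnight. Confocal imaging scored elongated GFP objects whose MitoTracker signal passed a cut-off as viable gametocytes. Relative inhibition was normalised against vehicle and positive-control wells on the same plate.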

| Structure (SMILES) | relative % inhibition [%] |
| --- | --- |
| COc1ccc(CCN2CCC(CN(C)Cc3cnn(-c4ccccc4)c3)CC2)cc1 | 11.3 |
| COc1ccc2c(=O)cc(C(Cl)(Cl)Cl)oc2c1 | 8.37 |
| O=C1c2ccc3c4c(ccc(c24)C(=O)N1CCCCO)C(=O)N(CCCCO)C3=O | 5.48 |
| COc1ccc(Nc2cc(C)nc(NCc3ccccc3)n2)cc1 | -3.1 |
| O=C(Nc1nc(-c2ccccn2)cs1)c1ccccc1Br | -7.93 |
| COc1ccc(C(C)=O)cc1N1C(=O)C2C(C1=O)C1(c3ccccc3)C(=O)C2(c2ccccc2)C(c2ccc(C)cc2)=C1c1ccc(C)cc1 (centres undefined) | 78.9 |
| CC(C)(C)c1ccc(C(=O)Nc2nc3ccccc3s2)cc1 | 6.03 |
| COc1ccc(Nc2nc(NN=Cc3ccc(O)cc3)nc(Nc3ccc([N+](=O)[O-])cc3)n2)cc1 | -4.05 |
| CCOc1cccc(C(=O)Nc2ccc(-c3nc4ccccc4[nH]3)cc2)c1 | 4.79 |
| CN1CCN(c2c3c(c(C#N)c4nc5ccccc5n24)CCC3)CC1 | -1.94 |
| CCOC(=O)c1ccc2nc(-c3ccccc3)cc(O)c2c1 | 50.6 |
| Fc1ccc2[nH]c3c(NCCCN4CCOCC4)ncnc3c2c1 | -16.8 |
| O=C(NC1CCN(Cc2ccccc2)CC1)c1cc(-c2cccnc2)nc2ccc(Cl)cc12 | -30.4 |
| CC(C)(C)CC(C)(C)NCC(O)COc1ccc(Cl)cc1Cl (centres undefined) | 90.2 |
| COc1ccc(C2c3ccc4ccccc4c3Oc3ncn(CCCN(C)C)c(=N)c32)cc1 (centres undefined) | 108 |
| O=C(Nc1cccc(C(F)(F)F)c1)c1cc(Cl)ccc1O | 15 |
| Cc1ccc(-c2cc3c(nn2)-c2ccccc2C3=O)cc1 | 102 |
| CCCCOC(=O)c1ccc(Nc2cc(C)nc3ccc(OC)cc23)cc1 | 13.1 |
| Nc1ccc(-c2nc3cc(Cc4ccc5[nH]c(-c6ccc(N)cc6)nc5c4)ccc3[nH]2)cc1 | 14.6 |
| O=C(Nc1cccc(C2=NCCN2)c1)Nc1cccc(C2=NCCN2)c1 | 10.7 |

| Structure (SMILES) | relative % inhibition [%] |
| --- | --- |
| CCCCc1c(C)nc2c(OC)cccc2c1O | 35.7 |
| O=C(Nc1ccc(-c2nc3ccccc3[nH]2)cc1)c1ccc(Cl)c(Cl)c1 | 0.0958 |
| CCCc1c(C)nc2ccccc2c1O | 56.5 |
| COc1ccc2nc(N)nc(C)c2c1 | 10.6 |
| O=C(Nc1ccsc1C(=O)NC1CCCCC1)c1ccc(F)cc1 | -4.86 |
| Cc1cc(N2CCN(C3CCCC3)CC2)n2c(nc3ccccc32)c1C#N | 11.3 |
| COc1ccc(OC)c(C2C3=C(CC(C)(C)CC3=O)N(c3ccc(Cl)c(Cl)c3)C3=C2C(=O)CC(C)(C)C3)c1 | 13.8 |
| CCn1c(CN2CCN(Cc3ccccc3)CC2)nc2cc(NC(=O)c3cccs3)ccc21 | 28.5 |
| COc1ccc(C=C2SC(Nc3ccccc3)=NC2=O)cc1 | 47.2 |
| COc1ccc(C2=C(c3ccc(OC)cc3)C3(c4ccccc4)C(=O)C2(c2ccccc2)C2C(=O)N(c4ccc(C)cc4)C(=O)C23)cc1 (centres undefined) | 34.3 |
| Oc1c(CN2CCN(c3ccccc3F)CC2)cc(Br)c2cccnc12 | 22.3 |
| COc1ccc(C2N(C)c3ccccc3N2C)cc1 | 17.9 |
| CC(C)CCNCC(O)Cn1c2ccccc2c2ccccc21 (centres undefined) | 19 |
| CCCn1c(=N)c(C(=O)NC2CCCCC2)cc2c(=O)n3cccc(C)c3nc21 | -19.9 |
| O=c1nc(C=Cc2ccc(Cl)cc2)oc2ccccc12 | 7.96 |
| COC(=O)c1ccc(C2C3=C(O)CC(c4ccc(F)cc4)CC3=Nc3ccccc3N2C(=O)c2ccccc2)cc1 (centres undefined) | 88.6 |
| CCCCCn1c(=N)n(CC(O)COc2cccc(C)c2)c2ccccc21 (centres undefined) | -3.63 |
| COc1ccc(N2CCN(C(CNC(=O)CC(C)(C)C)c3ccc4c(c3)OCO4)CC2)cc1 (centres undefined) | 42.2 |
| Nc1ccc(-c2nc3cc(Oc4ccc(Oc5ccc6[nH]c(-c7ccc(N)cc7)nc6c5)cc4)ccc3[nH]2)cc1 | 13.4 |
